According to the supplement of paper PMC8975748:
Where a name gives a salt, the structure may show the parent alone. ± gives the standard deviation of the averaged measurements.

What was measured:
[1] = test system: Saccharomyces cerevisiae BY4741 SeMeCo community; experiment: mean cell size (pixel area) (pixels); higher = larger cells; conditions: 10 µM; 24 h; SM minimal medium
How it was run: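 A fluorescent Saccharomyces cerevisiae BY4741 community carrying four plasmids was used, with each plasmid complementing one auxotrophy and bearing a fluorescent marker. An overnight preculture at OD600 = 1.0 was diluted to OD600 = 0.3, and 70 µl went into 384-well plates acoustically predosed with drug (final 10 µM) in SM medium for 24 h. After paraformaldehyde fixation, cells were imaged by automated confocal microscopy and analysed in Harmony, giving the mean cell pixel area per well. Each value is the average of 3 replicates. Same SeMeCo high-content imaging drug screen: Selleck FDA-approved drugs at 10 µM, 24 h in SM medium, 384-well plates, 3 replicates.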

[2] = test system: Saccharomyces cerevisiae BY4741 SeMeCo community; experiment: z-score of prototroph abundance vs DMSO median; higher = larger share of this subpopulation than in DMSO controls; conditions: 10 µM; 24 h; SM minimal medium; subpopulation (auxotrophy): Prototroph
How it was run: (§1)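 A Saccharomyces cerevisiae BY4741 community carried four plasmids, each restoring one auxotrophy and encoding a distinct fluorescent protein. It was pre-grown overnight to OD600 1.0, diluted to 0.3, and 70 µl was added to 384-well plates acoustically predosed with library drugs (10 µM final), then grown 24 h in minimal SM medium. Cells were paraformaldehyde-fixed and imaged by automated confocal microscopy, with single-auxotroph fluorescent strains setting thresholds and autofluorescence correction. Each subpopulation's abundance was scored as a z-score against the vehicle-well median.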

[3] = test system: Saccharomyces cerevisiae BY4741 SeMeCo community; experiment: z-score of subpopulation abundance vs DMSO median, subpopulation auxotrophic for L; higher = larger share of this subpopulation than in DMSO controls; conditions: 10 µM; 24 h; SM minimal medium; subpopulation (auxotrophy): L
How it was run: as §1

[4] = test system: Saccharomyces cerevisiae BY4741 SeMeCo community; experiment: z-score of subpopulation abundance vs DMSO median, subpopulation auxotrophic for LU; higher = larger share of this subpopulation than in DMSO controls; conditions: 10 µM; 24 h; SM minimal medium; subpopulation (auxotrophy): LU
How it was run: as §1

[5] = test system: Saccharomyces cerevisiae BY4741 SeMeCo community; experiment: z-score of subpopulation abundance vs DMSO median, subpopulation auxotrophic for LM; higher = larger share of this subpopulation than in DMSO controls; conditions: 10 µM; 24 h; SM minimal medium; subpopulation (auxotrophy): LM
How it was run: as §1

[6] = test system: Saccharomyces cerevisiae BY4741 SeMeCo community; experiment: z-score of subpopulation abundance vs DMSO median, subpopulation auxotrophic for HM; higher = larger share of this subpopulation than in DMSO controls; conditions: 10 µM; 24 h; SM minimal medium; subpopulation (auxotrophy): HM
How it was run: as §1

[7] = test system: Saccharomyces cerevisiae BY4741 SeMeCo community; experiment: z-score of subpopulation abundance vs DMSO median, subpopulation auxotrophic for HU; higher = larger share of this subpopulation than in DMSO controls; conditions: 10 µM; 24 h; SM minimal medium; subpopulation (auxotrophy): HU
How it was run: as §1

[8] = test system: Saccharomyces cerevisiae BY4741 SeMeCo community; experiment: z-score of subpopulation abundance vs DMSO median, subpopulation auxotrophic for UM; higher = larger share of this subpopulation than in DMSO controls; conditions: 10 µM; 24 h; SM minimal medium; subpopulation (auxotrophy): UM
How it was run: as §1

[9] = test system: Saccharomyces cerevisiae BY4741 SeMeCo community; experiment: z-score of subpopulation abundance vs DMSO median, subpopulation auxotrophic for HL; higher = larger share of this subpopulation than in DMSO controls; conditions: 10 µM; 24 h; SM minimal medium; subpopulation (auxotrophy): HL
How it was run: as §1

[10] = test system: Saccharomyces cerevisiae BY4741 SeMeCo community; experiment: z-score of subpopulation abundance vs DMSO median, subpopulation auxotrophic for HLU; higher = larger share of this subpopulation than in DMSO controls; conditions: 10 µM; 24 h; SM minimal medium; subpopulation (auxotrophy): HLU
How it was run: as §1

[11] = test system: Saccharomyces cerevisiae BY4741 SeMeCo community; experiment: z-score of subpopulation abundance vs DMSO median, subpopulation auxotrophic for HLM; higher = larger share of this subpopulation than in DMSO controls; conditions: 10 µM; 24 h; SM minimal medium; subpopulation (auxotrophy): HLM
How it was run: as §1

[12] = test system: Saccharomyces cerevisiae BY4741 SeMeCo community; experiment: z-score of subpopulation abundance vs DMSO median, subpopulation auxotrophic for HUM; higher = larger share of this subpopulation than in DMSO controls; conditions: 10 µM; 24 h; SM minimal medium; subpopulation (auxotrophy): HUM
How it was run: as §1

[13] = test system: Saccharomyces cerevisiae BY4741 SeMeCo community; experiment: z-score of subpopulation abundance vs DMSO median, subpopulation auxotrophic for LUM; higher = larger share of this subpopulation than in DMSO controls; conditions: 10 µM; 24 h; SM minimal medium; subpopulation (auxotrophy): LUM
How it was run: as §1

[14] = test system: Saccharomyces cerevisiae BY4741 SeMeCo community; experiment: z-score of subpopulation abundance vs DMSO median, subpopulation auxotrophic for U; higher = larger share of this subpopulation than in DMSO controls; conditions: 10 µM; 24 h; SM minimal medium; subpopulation (auxotrophy): U
How it was run: as §1

[15] = test system: Saccharomyces cerevisiae BY4741 SeMeCo community; experiment: z-score of subpopulation abundance vs DMSO median, subpopulation auxotrophic for H; higher = larger share of this subpopulation than in DMSO controls; conditions: 10 µM; 24 h; SM minimal medium; subpopulation (auxotrophy): H
How it was run: as §1

[16] = test system: Saccharomyces cerevisiae BY4741 SeMeCo community; experiment: z-score of subpopulation abundance vs DMSO median, subpopulation auxotrophic for HLUM; higher = larger share of this subpopulation than in DMSO controls; conditions: 10 µM; 24 h; SM minimal medium; subpopulation (auxotrophy): HLUM
How it was run: as §1

| SMILES | mean cell size [1] | z-score of prototroph abundance [2] | z-score of subpopulation abundance [3] | z-score of subpopulation abundance [4] | z-score of subpopulation abundance [5] | z-score of subpopulation abundance [6] | z-score of subpopulation abundance [7] | z-score of subpopulation abundance [8] | z-score of subpopulation abundance [9] | z-score of subpopulation abundance [10] | z-score of subpopulation abundance [11] | z-score of subpopulation abundance [12] | z-score of subpopulation abundance [13] | z-score of subpopulation abundance [14] | z-score of subpopulation abundance [15] | z-score of subpopulation abundance [16] |
| --- | --- | --- | --- | --- | --- | --- | --- | --- | --- | --- | --- | --- | --- | --- | --- | --- |
| CN[C@H](CC(C)C)C(=O)N[C@H]1C(=O)N[C@@H](CC(N)=O)C(=O)N[C@H]2C(=O)N[C@H]3C(=O)N[C@H](C(=O)N[C@H](C(=O)O)c4cc(O)cc(O)c4-c4cc3ccc4O)[C@H](O)c3ccc(c(Cl)c3)Oc3cc2cc(c3O[C@@H]2O[C@H](CO)[C@@H](O)[C@H](O)[C@H]2O[C@H]2C[C@](C)(N)[C@H](O)[C@H](C)O2)Oc2ccc(cc2Cl)[C@H]1O [Vancomycin HCl] | 12.1 ± 0.11 | 0 | -0.67 | 0.18 | 0.26 | 0.33 | 0.05 | 0.58 | -0.36 | -0.51 | 0.73 | 0.51 | -0.38 |  |  |  |
| Cc1ccc2c(Cl)cc(Cl)c(O)c2n1 [Chlorquinaldol] | 14.5 ± 0.18 |  | 0.46 | -2.2 | 9.8 | 33.5 | 7.3 |  | 19.8 | 28.9 | 107 | 15.8 | 16.2 | -6.35 | 9.18 | 114 |
| OCCOc1ccc(/C(=C(/CCCl)c2ccccc2)c2ccccc2)cc1 [Ospemifene] | 12.7 ± 0.24 | 0.59 | -0.6 | -1.59 | -0.34 | 1.37 | -0.18 |  | 0.7 | 0.94 | -0.21 | -0.62 | -0.52 | -0.86 | 0.74 | -0.5 |
| CC1=C(CC(=O)O)c2cc(F)ccc2/C1=C\c1ccc([S+](C)[O-])cc1 (stereo not drawn) [Sulindac] | 12.4 ± 0.21 |  | 1.59 | -0.59 | 1.7 | 0.57 |  | -1.2 | 0.1 | -0.15 | -0.2 | -0.07 | 0.36 | -1.92 | 0.69 |  |
| CO[C@H]1C[C@@H]2CC[C@@H](C)[C@@](O)(O2)C(=O)C(=O)N2CCCC[C@H]2C(=O)O[C@H]([C@H](C)C[C@@H]2CC[C@H](n3cnnn3)[C@H](OC)C2)CC(=O)[C@H](C)/C=C(\C)[C@@H](O)[C@@H](OC)C(=O)[C@H](C)C[C@H](C)/C=C/C=C/C=C/1C [Zotarolimus(ABT-578)] | 13.94 ± 0.041 |  | 0.32 | 3.23 | 2.28 | 23.2 |  | 7.28 | 15.7 | 18.8 | 18.4 | 22.3 | 5.72 | 3.68 | 14.4 | 31.4 |
| CC(=O)OCC1=C(C(=O)O)N2C(=O)[C@@H](NC(=O)Cc3cccs3)[C@H]2SC1 [Cephalothin] | 12.7 ± 0.19 |  |  | -0.87 |  | 1.49 |  | -0.2 |  | -0.21 |  | -0.69 | -0.19 | -1.22 | 0.18 | -0.41 |
| CN1CC(=O)N2[C@H](c3ccc4c(c3)OCO4)c3[nH]c4ccccc4c3C[C@@H]2C1=O [Tadalafil] | 12.3 ± 0.19 | -0.42 | 1.85 |  | 3.43 | 0.83 | -0.74 | -0.26 |  | 0.4 | 1.64 | 0.54 | 1.95 | -1.35 |  | 1.5 |
| CCN(CC)C(=O)[C@@]1(c2ccccc2)C[C@H]1CN [Levomilnacipran Hydrochloride] | 12.1 ± 0.27 | -0.02 | -1.78 | -0.02 | -1.21 | -0.69 | 1.07 | 0.93 | -0.6 | -0.95 |  | -0.17 | -0.59 | 1.27 | -0.22 | -0.66 |
| N#CC(c1ccc(Cl)cc1)c1c(Cl)cc(-n2ncc(=O)[nH]c2=O)cc1Cl (stereo not drawn) [Diclazuril] | 12.52 ± 0.088 | 1.02 | -0.07 | -0.92 | -0.81 | -0.31 | -0.93 | -1.39 | -0.28 | -0.02 |  | -0.94 | -0.7 | -1.07 | -0.16 | 0.35 |
| CC/C(=C(\c1ccccc1)c1ccc(OCCN(C)C)cc1)c1ccccc1 [Tamoxifen Citrate] | 11.7 ± 0.14 | -0.56 |  | 0.35 | -0.23 | 0.16 | 0.74 | 1.43 | 0.64 | 0.36 | -0.48 | 1.07 | 0.58 | 0.72 | 1.16 | -0.65 |
| Nc1cc(C(Cl)=C(Cl)Cl)c(S(N)(=O)=O)cc1S(N)(=O)=O [Clorsulon] |  | -0.96 | 0.16 | 0.95 | -0.35 | 0.02 |  |  |  | 0.22 | 0.02 | 0.92 | 1.09 | 0.03 | 0.76 | 0.24 |
| C#CCC(Cc1cnc2nc(N)nc(N)c2n1)c1ccc(C(=O)N[C@@H](CCC(=O)O)C(=O)O)cc1 (stereo partly drawn) [Pralatrexate] |  | 0.41 | 3.17 | -3.34 | 3.24 | 5.98 | -3.79 | -5.43 | 4.02 | 0.5 |  |  | -1.33 | -4.47 | 3.97 | 1.08 |
| O=c1c(-c2ccc(O)cc2)coc2c([C@@H]3O[C@H](CO)[C@@H](O)[C@H](O)[C@H]3O)c(O)ccc12 [Puerarin] | 12.55 ± 0.11 | -0.2 | -0.61 | -0.47 | -0.04 | 1.09 | 0.41 | 0.39 | 0.23 | 0.12 |  | -0.25 |  | 0.36 | 0.2 |  |
| CC1(C)S[C@@H]2[C@H](NC(=O)C(C(=O)O)c3ccccc3)C(=O)N2[C@H]1C(=O)O (stereo partly drawn) [Carbenicillin disodium] | 12.53 ± 0.098 | 0.19 | -0.23 | -0.26 | -0.02 | 0.66 | -0.53 | -0.3 | -0.49 | 0.36 |  | 0.12 |  | -0.46 | -0.07 | -0.61 |
| CO[C@@H]1[C@@H](OC(N)=O)[C@@H](O)[C@H](Oc2ccc3c(O)c(NC(=O)c4ccc(O)c(CC=C(C)C)c4)c(=O)oc3c2C)OC1(C)C [Novobiocin Sodium] | 12.7 ± 0.19 | -1.53 | -0.72 | 0.73 | -0.47 | 1.59 | 2.61 | 0.58 | 1.28 | 1.49 | 0.81 |  | 1.43 |  | 1.97 | 0.56 |
